# Measured values from PubChem BioAssay AID748 (Sanford-Burnham Center for Chemical Genomics, 2007).
# Hit rate of the full screen: of about 96,000 compounds, about 100 (0.1%) were called active.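 How the source made its calls: active means displacement above 50% at 20 µM plus a fluorescence interference ratio under 1.5; inactive means the rest.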 The entries come from a sample that favours actives as a whole. Entries with a potency or affinity are not part of this list.
# Target: Bcl-2-like protein 10 (Homo sapiens) (UniProt Q9HD36)
# Experiment: displacers of TR3 peptide from Bcl-B, primary screen, selectivity assay for Bfl-1 inhibitor project, biochemical, fluorescence polarization, FITC-TR3 peptide (AID 748);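 further: plate controls were wells without compound for no effect and wells lacking Bcl-B protein for full effect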
# Details: FP displacement of FITC-TR3 peptide from Bcl-B; at 20 µM; hits give high values
row,Compound,displacement
1,CCN(CC)CCC(=O)NC(C)(C)Cc1ccc(O)cc1,-7.8% (inactive)
2,Cc1ccc(C)n1-c1ccc(C(=O)O)cc1,42.6% (inactive)
3,CCSc1nc(N)c2c3c(sc2n1)CN(C)CC3,1.8% (inactive)
4,Cc1c(NC(=O)c2cc(-c3ccccc3)on2)c(=O)n(-c2ccccc2)n1C,1.8% (inactive)
5,Cc1ccc(S(=O)(=O)N2CCCCC2)cc1C(=O)Nc1ccc2cn[nH]c2c1,5.9% (inactive)
6,CCOc1cc(C(=O)OCC(=O)NCc2ccco2)cc(OCC)c1OCC,33.3% (inactive)
7,CC1CCN(C(=O)c2ccc3c(c2NCCO)C(=O)c2ccccc2C3=O)CC1,27.9% (inactive)
8,CCSc1nnc(NC(=O)c2cnccn2)s1,58.3% (active)
9,CCOC(=O)C1CCN(C(=O)Nc2ccc3nc(-c4ccco4)c(-c4ccco4)nc3c2)CC1,95.6% (inactive)
10,Cc1nn(-c2ccccc2)c(Cl)c1/C=N/Nc1ccc(S(=O)(=O)Nc2ccccc2C(=O)O)cc1[N+](=O)[O-],62.4% (active)
11,O=C(c1cc2c(s1)CCCCC2)N1CCN(c2ncccn2)CC1,-2.1% (inactive)
12,Cc1ccc2cc(C3C(C#N)=C(N)Oc4c3ccc3cccnc43)c(=O)[nH]c2c1 (stereo not given),5.4% (inactive)
13,O=C(NCCCc1ccccc1)C1CCN(c2nnc(-n3cccc3)s2)CC1,6.7% (inactive)
14,O=C1CCSc2cccc3cccc(c23)N1,-2.2% (inactive)
15,CCCc1nnc(NC(=O)CCC(=O)N2CCN(CCOc3ccc(C)cc3)CC2)s1,1.6% (inactive)
16,O=C(COC(=O)c1cc(-c2ccco2)nc2ccccc12)NCc1ccccc1,-3% (inactive)
17,COc1ccc(CC(=O)OCC(=O)Nc2ncc(Cl)cc2Cl)cc1,41.3% (inactive)
18,O=C1NC2(CCCCC2)NN1c1ccccc1,-5.6% (inactive)
19,O=C1CCCC2=C1C(c1ccco1)Nc1ccc(C(=O)c3ccccc3)cc1N2 (stereo not given),22.2% (inactive)
20,Oc1ccc(C2=Nn3c(nnc3-c3ccco3)SC2)cc1O,56.6% (active)
21,O/N=C/c1cccn1-c1ccc(O)cc1,0.9% (inactive)
22,COc1cccc(Cn2c(-c3cccs3)noc2=O)c1,-1.2% (inactive)
23,CC(C)(C)C(=O)CSc1nccc(=O)[nH]1,2.2% (inactive)
24,O=C(Nc1ccccc1C(=O)N1CCOCC1)c1noc2c1CCCC2,-1.4% (inactive)
25,COc1ccc(C(=O)CCC(=O)N2CCN(c3ccc(N4CCOCC4)nn3)CC2)cc1,4.3% (inactive)

row,Compound,displacement
1,Clc1cccc(/C=N\Nc2nccs2)c1,-14.4% (inactive)
2,CC(C)Nc1nnc(SCC(=O)Nc2ccc(F)cc2)s1,1.5% (inactive)
3,COC(=O)c1ccccc1OCC(=O)NC1CCCCC1,-0.5% (inactive)
4,Cc1ccc(-c2cc(C(F)(F)F)n3nc(C(=O)Nc4c(C)n(C)n(-c5ccccc5)c4=O)cc3n2)cc1,-12.8% (inactive)
5,Cn1c(C(C#N)C(=O)c2ccco2)nc2ccccc21 (stereo not given),13.4% (inactive)
6,CCCOC(=O)Cc1n[nH]c(=O)[nH]c1=O,-2.4% (inactive)
7,O=[N+]([O-])c1cc(/C=N\Nc2nccs2)ccc1O,107% (active)
8,O=C(CCc1ccccc1)OCCN1CCOCC1,5.9% (inactive)
9,c1ccc2c(c1)nnn2Cc1nnc2sc(-c3ccncc3)nn12,-19.6% (inactive)
10,Cc1cc2c(c(=O)n1CC1CCCO1)C(c1ccco1)C(C#N)=C(N)O2 (stereo not given),-1.3% (inactive)
11,CCn1c(SCc2ccc(C#N)cc2)nnc1-c1cccc(Cl)c1,-1.6% (inactive)
12,NC(=O)C1c2ccccc2CSc2ccccc21 (stereo not given),-22.4% (inactive)
13,COc1ccc2c(c1)c(=O)oc1cc(OCC(=O)N3CCCC(C)C3)ccc12 (stereo not given),31.5% (inactive)
14,Cc1ccc(S(=O)(=O)CCC(=O)OCC(=O)Nc2ncc(Cl)cc2Cl)cc1,24.5% (inactive)
15,COc1ccc(C2=Nn3c(nnc3-c3ccco3)SC2)cc1,0.6% (inactive)
16,O=C(Nc1ccc(N2CCOCC2)cc1)Nc1ccc(Cl)c(Cl)c1,-11.1% (inactive)
17,Cc1cc(NC(=O)COC(=O)C2CCN(S(=O)(=O)c3ccc(Cl)cc3)CC2)no1,7.5% (inactive)
18,c1ccc(-c2nn3c(Cn4nnc5ccccc54)nnc3s2)cc1,0% (inactive)
19,O=C(NCc1ccccc1)c1ccc2nc(-c3ccco3)c(-c3ccco3)nc2c1,29.5% (inactive)
20,Cc1cc(C(F)F)n2ncc(C(=O)N3CCC(C(N)=O)CC3)c2n1,10.5% (inactive)
21,CC1(C)Cc2c(sc3c2c(=N)n(Cc2ccco2)c(=O)n3CC(=O)Nc2cccc(Cl)c2)CO1,-38.7% (inactive)
22,CCCCC(=O)Nc1cccc(NC(=O)CC)c1,-6.1% (inactive)
23,CN(C)S(=O)(=O)N(CC(=O)Nc1cccc(F)c1)c1ccccc1,9.9% (inactive)
24,O=C(Nc1ccc(F)cc1F)c1noc2c1CCC2,46.1% (inactive)
25,Clc1ccc(CN2CCCCCCC2)cc1Cl,-0.5% (inactive)

row,Compound,displacement
1,COCCn1c(SCC(=O)Nc2nc(C)c(Cl)cc2Cl)nc2ccccc21,-7.3% (inactive)
2,O=C(Nc1ccc2nn(-c3ccccc3)nc2c1)c1ccc2c(c1)OCO2,-30.3% (inactive)
3,CC(/C=C/c1ccco1)=N/NC(=O)Cc1cccs1,-47.4% (inactive)
4,O=C(C1CCCN(Cc2ccncc2)C1)N1CCc2ccccc2C1 (stereo not given),-14.9% (inactive)
5,CCSc1nc(O)c(Cc2ccccc2)c(=O)[nH]1,10.2% (inactive)
6,COc1ccc(S(=O)(=O)N2CCCC2C(=O)Nc2ccc(C)cc2)cc1 (stereo not given),-2% (inactive)
7,Cc1cc(C)n(Cc2ccc(C(=O)O)cc2)n1,-12.7% (inactive)
8,C=CCN1C(=O)/C(=C2/Sc3ccccc3N2C)SC1=Nc1ccccc1C,-13% (inactive)
9,Cc1c(C#N)c2ccccc2n1CC(=O)NC(C)c1ccccc1 (stereo not given),2.1% (inactive)
10,CCS(=O)(=O)N1CCN(c2cccc(C)c2C)CC1,4.1% (inactive)
11,Cc1cc(=O)n2c3c(cccc13)CCC2,-9.7% (inactive)
12,COc1cccc(C=Nc2ccccc2C(=O)Nc2nccs2)c1OC,-10.6% (inactive)
13,Cc1ccccc1C(=O)c1cccn1CC(=O)NCc1ccc2c(c1)OCO2,-0.3% (inactive)
14,COc1ccccc1-n1c(C)nc2cc(C(=O)O)ccc21,-9.1% (inactive)
15,COc1ccc(Cl)cc1C(=O)Nn1c(C)nc2ccccc2c1=O,-6.8% (inactive)
16,O=C(Oc1ccc(-c2cn3c(n2)SCC3)cc1)c1ccccc1,-5.6% (inactive)
17,COc1ccccc1-c1nnc(NC(=O)C(C)SC2=NCCS2)s1 (stereo not given),-10.4% (inactive)
18,O=S(=O)(c1ccccc1)N1CCSC1c1ccco1 (stereo not given),-4.6% (inactive)
19,COc1cccc2c1C(=O)CC2NC(=O)C(F)(F)F (stereo not given),-17.1% (inactive)
20,CCOC(=O)c1cnc2cc3c(cn2c1=O)CCCC3,0% (inactive)
21,Cc1cc(C)c2c(=O)c3c(oc2c1)C(=O)N(CCO)C3c1cccc(O)c1 (stereo not given),3.4% (inactive)
22,COc1cc(C(=O)NCCC(=O)NCCCN2CCCCC2C)cc(OC)c1OC (stereo not given),-7% (inactive)
23,C=CCn1c(C)cc(C(=O)CSc2nnc(NC(C)C)s2)c1C,-5.7% (inactive)
24,C=CCn1c(SCC(=O)NC2CCCC2)nc2scc(-c3ccco3)c2c1=O,29.6% (inactive)
25,COC(=O)c1cccc(NC(=O)CSc2nnc(C)n2Cc2ccccc2)c1,-10.5% (inactive)

row,Compound,displacement
1,COc1ccc(CN2C(=O)CN(C3CCCCCC3)C(=O)C2c2ccc(F)cc2)cc1 (stereo not given),-2.9% (inactive)
2,CCOc1ccccc1N(CC(=O)NC(C)(C)C)C(=O)Cn1nnc(-c2ccc(C)o2)n1,-3.4% (inactive)
3,CCn1c(SCC(=O)c2ccc(O)c(O)c2)nnc1-c1ccccc1,15.8% (inactive)
4,Cc1cccc(NC(=O)CSc2nnc(-c3ccco3)c(-c3ccco3)n2)c1C,37.3% (inactive)
5,O=C(CSCc1ccc(Cl)cc1)c1ccco1,16.6% (inactive)
6,Cc1cc(C)n(C(=O)CCN2C(=O)c3ccccc3C2=O)n1,-3.1% (inactive)
7,O=C(Nc1ccc2nsnc2c1)N1CCCCCC1,1.1% (inactive)
8,Cc1cc(C)cc(NC(=O)Cn2cc3c(n2)CCCCC3)c1,2.8% (inactive)
9,O=C(Nc1ccc(N2CCCC2)cc1)C(Cl)c1ccccc1 (stereo not given),-13.8% (inactive)
10,O=C(Nc1cccnc1)c1c(F)cccc1F,7.8% (inactive)
11,Cc1ccccc1Oc1ccc(S(=O)(=O)NCCC(=O)O)cc1,0.5% (inactive)
12,CCOc1ccc(C(c2c(C)[nH][nH]c2=O)c2c(C)[nH][nH]c2=O)cc1OC,8.5% (inactive)
13,O=C(N/N=C/c1cccc(F)c1)c1cc(-c2ccco2)nc2ccccc12,39.5% (inactive)
14,O=C(Cc1cccs1)Nc1nnc(CCc2ccccc2)s1,-0.1% (inactive)
15,Cn1c(SCC(=O)Nc2ccc3nc(SCC(=O)N4CCCC4)sc3c2)nnc1-c1ccccc1,38.1% (inactive)
16,Cc1c(C(=O)Nc2cccc3cccnc23)oc2ccccc12,10.7% (inactive)
17,Nc1cc(N)nc(SCC(=O)c2ccccc2)n1,-7.4% (inactive)
18,O=S1(=O)CCC(NS(=O)(=O)c2cccc3cccnc23)C1 (stereo not given),-3.6% (inactive)
19,Cc1ccc(C(=O)CSc2cc(C)nc(SCC(=O)c3ccccc3)n2)cc1,-6.6% (inactive)
20,CN(C)c1ccc2c(O)cc(=O)n(C)c2c1,13% (inactive)
21,COC(=O)c1ccccc1NC(=O)c1noc2c1CCCC2,-7.7% (inactive)
22,Cc1ccc(CNC(=O)CCn2nc(-c3ccc(Cl)cc3)ccc2=O)cc1,-8.8% (inactive)
23,Cc1nnc2n(Cc3ccccc3)c(=O)c3c4c(sc3n12)COC(C)(C)C4,4.4% (inactive)
24,C/C(N)=C(/C#N)C(=O)CSc1nc2ccc(C)cc2[nH]1,8.9% (inactive)
25,COc1ccc(N=C2SC(CC(=O)Nc3ccccc3)C(=O)N2CC2CCCO2)cc1 (stereo not given),-7.7% (inactive)
